Inconclusive results are not listed. Where a call stands in place of a potency, no number is given. Calls of active or inactive are those of the source. Unless noted, calls follow the shape of the dose curve; as a rule, active = well fitted cell-killing curve with a large enough effect; inconclusive = small, poorly fitted or top-dose-only effect; inactive = flat fitted curve, though single readings scatter.
What was measured:
[1] = Cell Viability - LYMP2-010 (AID 981); also: nearly all actives have a fitted effect of over 55% in size; also: potency is read from the fitted curve at half-maximal effect
Procedure, shortened: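 This 24 hr viability screen uses LYMP2-010 lymphoblastoid cells, quantifies ATP via luciferase luminescence, and derives AC50 from Hill fits of qHTS concentration-response data.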

[2] = Cell Viability - LYMP2-012 (AID 982);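 also: cellular ATP by luciferase luminescence where a drop means cytotoxicity; cells exposed to compound for one day before reading; nearly all actives have a fitted effect of over 55% in size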; also: potency is read from the fitted curve at half-maximal effect
[3] = Cell Viability - LYMP2-014 (AID 983);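 also: cells exposed to compound for 24 h at 37 °C; nearly all actives have a fitted effect of over 50% in size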; also: potency is read from the fitted curve at half-maximal effect
Procedure, shortened: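 Quantitative HTS in lymphoblastoid cells: 24 hr compound exposure, then CellTiter-Glo ATP luminescence. Positive control was tetraoctylammonium bromide, 6.4pM to 92 uM.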

[4] = Cell Viability - LYMP2-016 (AID 984); also: nearly all actives have a fitted effect of over 55% in size; also: potency is read from the fitted curve at half-maximal effect
Procedure, shortened: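 Human lymphoblastoid cells (LYMP2-016), 2500/well in complete medium, preincubated 5 hr at 37 C, then compound-treated 24 hr at 37 C. Intracellular ATP read by CellTiter-Glo luminescence after 30 min at room temperature; AC50 from Hill-equation concentration-response fits.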

[5] = Cell Viability - LYMP2-018 (AID 985); also: nearly all actives have a fitted effect of over 50% in size; also: potency is read from the fitted curve at half-maximal effect
Procedure, shortened: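 In this qHTS viability assay, cells are treated for 24 hr and cellular ATP is quantified by luciferase-based luminescence, with tetraoctylammonium bromide as positive control.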

[6] = Cell Viability - LYMP2-020 (AID 986);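 also: cells exposed to compound for 24 h at 37 °C; nearly all actives have a fitted effect of over 55% in size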; also: potency is read from the fitted curve at half-maximal effect
Procedure, shortened: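 Cells at 2500 per well receive a 24 hr compound exposure at 37 C. Viability is measured as ATP-dependent luciferase luminescence, with AC50 modeled from qHTS concentration-response curves.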

[7] = Cell Viability - LYMP2-022 (AID 987); also: nearly all actives have a fitted effect of over 55% in size; also: potency is read from the fitted curve at half-maximal effect
Procedure, shortened: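 In this qHTS cytotoxicity screen, compound titrations were incubated 24 hr at 37 C with human lymphoblastoid cells in complete medium. Luciferase-based ATP luminescence provided the viability signal.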

[8] = Cell Viability - LYMP2-024 (AID 988); also: nearly all actives have a fitted effect of over 60% in size; also: potency is read from the fitted curve at half-maximal effect
Procedure, shortened: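 Cells at 2500 per well received compound for 24 hr after a 5 hr settling period. Viability was scored by CellTiter-Glo luminescence, with AC50 from Hill fits.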

[9] = Cell Viability - LYMP1-002 - Assay at 24 hr (AID 993); also: potency is read from the fitted curve at half-maximal effect
Procedure, shortened: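 Viability was judged from intracellular ATP using a luciferase read-out, following a 24-hour compound incubation at 37 C of lymphoblastoid cells seeded at 2500 per well. Concentration-response data were fitted to the Hill equation for AC50.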

[10] = Cell Viability - LYMP1-002 - Assay at 40 hr (AID 994); also: nearly all actives have a fitted effect of over 60% in size
Procedure, shortened: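 Concentration-dependent ATP loss after 40 hr treatment at 37 C defined toxicity; AC50 values were obtained by fitting the standard Hill equation.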

[11] = qHTS Assay for Lipid Storage Modulators (AID 1519; calls by dose curve); conditions: Drosophila S3 cells, BODIPY lipid droplet/cell ratio, laser cytometry, cells loaded with oleic acid; for activity change, negative = inhibition: at 57.5 µM (top of the series)
Procedure, shortened: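 Cells seeded at 5,000 per well were treated with compounds over a concentration series and loaded with oleic acid (400 uM, as added). Lipid droplet fluorescence (488 nm excitation, 500-530 nm channel) was read by laser-scanning cytometry and normalized to 20 uM Triacsin C.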

[12] = measured here: cell count channel max response
[13] = measured here: lipid channel max response

SMILES | Potency [1] | Potency [2] | Potency [3] | Potency [4] | Potency [5] | Potency [6] | Potency [7] | Potency [8] | Potency [9] | Potency [10] | activity change, negative = inhibition [11] | max response [11, 12] [%] | max response [11, 13] [%]
CC[C@H]1OC(=O)[C@H](C)[C@@H](O[C@H]2C[C@@](C)(OC)[C@@H](O)[C@H](C)O2)[C@H](C)[C@@H](O[C@@H]2O[C@H](C)C[C@H](N(C)C)[C@H]2O)[C@](C)(O)C[C@@H](C)CN(C)[C@H](C)[C@@H](O)[C@]1(C)O | inactive | inactive | inactive | inactive | inactive | inactive | inactive | inactive | inactive | inactive | – | – | –
NC(N)=O | inactive | inactive | inactive | inactive | inactive | inactive | inactive | inactive | inactive | inactive | 6.91% (inactive) | 16.8 | 28
CCCCO | inactive | inactive | inactive | inactive | inactive | inactive | inactive | inactive | inactive | inactive | – | – | –
[O-][N+](=Nc1ccccc1)c1ccccc1 | inactive | inactive | inactive | inactive | inactive | inactive | inactive | inactive | inactive | inactive | – | – | –
OCC(O)CO | inactive | inactive | inactive | inactive | inactive | inactive | inactive | inactive | inactive | inactive | – | – | –
C=C1C(CCl)(CCl)C2(Cl)C(Cl)C(Cl)C1(Cl)C2(Cl)Cl (centres undefined) | 39.8 µM (active) | 39.8 µM (active) | 50.1 µM (active) | 50.1 µM (active) | 50.1 µM (active) | 50.1 µM (active) | 39.8 µM (active) | 39.8 µM (active) | 50.1 µM (active) | – | – | – | –
CCCCC | inactive | inactive | inactive | inactive | inactive | inactive | inactive | inactive | inactive | inactive | – | – | –
CC1=CCC2CC1C2(C)C (centres undefined) | inactive | inactive | inactive | inactive | inactive | inactive | inactive | inactive | inactive | inactive | – | – | –
OB(O)O | inactive | inactive | inactive | inactive | inactive | inactive | inactive | inactive | inactive | inactive | – | – | –
CC/C=C\C/C=C\C/C=C\CCCCCCCC(=O)O | 39.8 µM (active) | – | – | – | – | – | 50.1 µM (active) | 39.8 µM (active) | inactive | inactive | – | – | –
OCc1ccccc1 | inactive | inactive | inactive | inactive | inactive | inactive | inactive | inactive | inactive | inactive | – | – | –
C/C=C/C=C/C(=O)O | inactive | inactive | inactive | inactive | inactive | inactive | inactive | inactive | inactive | inactive | – | – | –
OC[C@H]1O[C@@H]2O[C@H]3[C@H](O)[C@@H](O)[C@@H](O[C@H]4[C@H](O)[C@@H](O)[C@@H](O[C@H]5[C@H](O)[C@@H](O)[C@@H](O[C@H]6[C@H](O)[C@@H](O)[C@@H](O[C@H]7[C@H](O)[C@@H](O)[C@@H](O[C@H]1[C@H](O)[C@H]2O)O[C@@H]7CO)O[C@@H]6CO)O[C@@H]5CO)O[C@@H]4CO)O[C@@H]3CO | inactive | inactive | inactive | inactive | inactive | inactive | inactive | inactive | inactive | inactive | – | – | –
Nc1ncnc2c1ncn2[C@H]1CC[C@@H](CO)O1 | inactive | inactive | inactive | inactive | inactive | inactive | inactive | inactive | inactive | inactive | 1.8% (inactive) | 3.29 | 6.18
CO | inactive | inactive | inactive | inactive | inactive | inactive | inactive | inactive | inactive | inactive | – | – | –
CC(C)O | inactive | inactive | inactive | inactive | inactive | inactive | inactive | inactive | inactive | inactive | – | – | –
ClC(Cl)Cl | inactive | inactive | inactive | inactive | inactive | inactive | inactive | inactive | inactive | inactive | – | – | –
O.O.O.O.O.O.O.O=S(=O)([O-])[O-].[Co+2] | – | – | – | inactive | inactive | – | – | – | inactive | inactive | – | – | –
C[C@H](CCC(=O)O)[C@H]1CC[C@H]2[C@@H]3CC[C@@H]4C[C@H](O)CC[C@]4(C)[C@H]3C[C@H](O)[C@]12C | inactive | – | – | inactive | inactive | inactive | inactive | inactive | inactive | inactive | – | – | –
O=P(O)(O)O | inactive | inactive | inactive | inactive | inactive | inactive | inactive | inactive | inactive | inactive | – | – | –
CO/N=C(/C(=O)N[C@@H]1C(=O)N2C(C(=O)O)=C(COC(N)=O)CS[C@H]12)c1ccco1 | inactive | inactive | inactive | inactive | inactive | inactive | inactive | inactive | inactive | inactive | – | – | –
OCl | inactive | inactive | inactive | inactive | inactive | inactive | inactive | inactive | inactive | inactive | – | – | –
c1ccc2ccccc2c1 | inactive | inactive | inactive | inactive | inactive | inactive | inactive | inactive | inactive | inactive | – | – | –
C[C@H](CCC(=O)O)[C@H]1CC[C@H]2[C@@H]3[C@H](O)C[C@@H]4C[C@H](O)CC[C@]4(C)[C@H]3C[C@H](O)[C@]12C | inactive | inactive | inactive | inactive | inactive | inactive | inactive | inactive | inactive | inactive | – | – | –
Oc1cccc(O)c1O | – | inactive | inactive | inactive | inactive | inactive | – | – | inactive | inactive | – | – | –
